For this assay, the target named is T1, CRBN, Q96SW2.
T1 chain: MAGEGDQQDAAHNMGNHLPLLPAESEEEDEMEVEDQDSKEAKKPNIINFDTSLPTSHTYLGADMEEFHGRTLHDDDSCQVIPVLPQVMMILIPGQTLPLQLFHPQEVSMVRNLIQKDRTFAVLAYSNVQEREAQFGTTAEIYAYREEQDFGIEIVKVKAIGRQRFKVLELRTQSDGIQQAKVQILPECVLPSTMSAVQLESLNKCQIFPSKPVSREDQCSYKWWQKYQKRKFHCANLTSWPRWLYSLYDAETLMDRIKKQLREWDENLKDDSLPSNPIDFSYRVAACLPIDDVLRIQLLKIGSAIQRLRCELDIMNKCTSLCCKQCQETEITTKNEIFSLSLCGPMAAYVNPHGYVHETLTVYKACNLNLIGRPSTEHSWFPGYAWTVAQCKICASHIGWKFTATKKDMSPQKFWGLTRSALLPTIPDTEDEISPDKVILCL
As to the kind of experiment: log2 fold change of degron read counts, EGFP-low vs EGFP+ sorted cells (limma voom), compound-induced degradation; higher = more compound-induced degradation of the degron-EGFP fusion; degrons are variants of IKZF1/3 zinc finger 2; compound dose not given here. As to conditions: Jurkat, 18 h.

Where [1] appears, read: compound: compound 19 (5-tert-butyl-thalidomide).
Setting [2] is: compound: compound 22 (5-morpholino-thalidomide).
[3] abbreviates: compound: compound 33 (diphenyl IMiD analogue).

In all, about 8,300 sequences were measured (“log2 fold change of degron read counts, EGFP-low vs EGFP+ sorted cells (limma voom), compound-induced degradation”: median about -1.1, highest 2% from about 3.2 on). The sample as a whole holds a higher share of the highest values than the screen did.

Data on 15 sequences can be found in the supplement of paper PMC12645437, “Orthogonal IMiD-Degron Pairs Induce Selective Protein Degradation in Cells” (ACS Chemical Biology, 2025).
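Further: pooled lentiviral library of zinc finger degron-EGFP fusions in mCherry-positive Jurkat cells, FACS-sorted after compound exposure, with degron abundance counted by next-generation sequencing.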

For LDCPICGFWCTQKGNLLRHIKL [46L_47D_49P_50I_52G_53F_54W_55C_67L_, Q9UKT9], the “log2 fold change of degron read counts” value was -0.559 under setting [1], -0.625 under setting [2], 0.68 under setting [3] and 1.33 (compound: thalidomide).
The corresponding values for FACPVCGAVFTQKGNLLRHIKL [46F_47A_49P_50V_52G_53A_54V_55F_67L_, Q9UKT9] are 3.09, 1.74, 1.78 and 0.502.
On the same counts, the results for FYCPQCGAMFTQKGNLLRHIKL [46F_47Y_49P_50Q_52G_53A_54M_55F_67L_, Q9UKT9] are 0.518, 0.45, 0.601 and -1.06.
On the same counts, the results for FCCNVCGAWFTQKGNLLRHIKL [46F_47C_49N_50V_52G_53A_54W_55F_67L_, Q9UKT9] are -1.92, -1.43, -1.27 and -1.34.
As for FICEVCGADFTQKGNLLRHIKL [46F_47I_49E_50V_52G_53A_54D_55F_67L_, Q9UKT9], the “log2 fold change of degron read counts” value by setting is: under setting [1], -2.24; under setting [2], -0.906; under setting [3], -0.571; (compound: thalidomide) 0.184.
The corresponding values for FTCDVCGAMFTQKGNLLRHIKL [46F_47T_49D_50V_52G_53A_54M_55F_67L_, Q9UKT9] are -1.4, -0.892, -0.371 and -0.84.
With LSCNQCGFVCTQKGNLLRHIKL [46L_47S_49N_50Q_52G_53F_54V_55C_67L_, Q9UKT9], the “log2 fold change of degron read counts” value was -2.24 under setting [1], -2.61 under setting [2], -2 under setting [3] and -2.24 (compound: thalidomide).
As for FCCPVCGACFTQKGNLLRHIKL [46F_47C_49P_50V_52G_53A_54C_55F_67L_, Q9UKT9], the “log2 fold change of degron read counts” value reads like this: under setting [1], 2.37; under setting [2], 1.98; under setting [3], 2.99; (compound: thalidomide) 2.06.
The corresponding values for FDCPVCGACFTQKGNLLRHIKL [46F_47D_49P_50V_52G_53A_54C_55F_67L_, Q9UKT9] are 1.39, -0.358, 1.46 and 1.34.
As to FVCDVCGACFTQKGNLLRHIKL [46F_47V_49D_50V_52G_53A_54C_55F_67L_, Q9UKT9], the “log2 fold change of degron read counts” value was -1.45 under setting [1], -0.0454 under setting [2], 0.676 under setting [3] and 0.186 (compound: thalidomide).
Consider FMCPVCGACFTQKGNLLRHIKL [46F_47M_49P_50V_52G_53A_54C_55F_67L_, Q9UKT9], for which the “log2 fold change of degron read counts” value by setting is: under setting [1], -0.624; under setting [2], 0.321; under setting [3], 2.31; (compound: thalidomide) 0.962.
On the same counts, the results for FACPVCGACFTQKGNLLRHIKL [46F_47A_49P_50V_52G_53A_54C_55F_67L_, Q9UKT9] are 3.39, 1.64, 1.85 and 0.646.
As to FRCPVCGACFTQKGNLLRHIKL [46F_47R_49P_50V_52G_53A_54C_55F_67L_, Q9UKT9], the “log2 fold change of degron read counts” value reads like this: under setting [1], -0.619; under setting [2], 0.101; under setting [3], 1.52; (compound: thalidomide) 0.981.
On the same counts, the results for FSCPVCGACFTQKGNLLRHIKL [46F_47S_49P_50V_52G_53A_54C_55F_67L_, Q9UKT9] are 2.64, 1.8, 2.73 and 1.07.
The corresponding values for FWCDVCGACFTQKGNLLRHIKL [46F_47W_49D_50V_52G_53A_54C_55F_67L_, Q9UKT9] are 2.78, 3.47, 1.12 and -0.931.
